{"source": "PubChem BioAssay (NCATS)", "note": "Inconclusive results are not listed. Where a call stands in place of a potency, no number is given. More than one record can exist for a structure, and the calls need not agree. The source made the active and inactive calls. The call rests on the fitted dose curve; in most records, active means well fitted inhibition curve with a large enough effect; inconclusive means small, poorly fitted or top-dose-only effect; inactive means flat fitted curve, though single readings scatter. Potency means the concentration at half of the fitted maximal effect."}
{"assay": "P-glycoprotein substrates identified in KB-8-5-11 adenocarcinoma cell line, qHTS therapeutic library screen (AID 1346987); further: nearly all actives have a fitted effect of over 65% in size", "details": "KB-8-5-11 (P-gp overexpressing) viability, CellTiter-Glo, 72 h; series mostly up to 44.5 µM", "outline": "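Human cervical adenocarcinoma KB-8-5-11 cells, selected in colchicine to over-express P-gp and assayed without it, were exposed for 72 h to titrated compounds. An ATP-based luminescent viability signal gave AC50.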"}
{"compound": "CCC(C)(S(=O)(=O)CC)S(=O)(=O)CC", "Potency": "inactive"}
{"compound": "Cc1c(Cl)cccc1S(=O)(=O)Nc1nc(CC(=O)N2CCN(C)CC2)cs1", "Potency": "inactive"}
{"compound": "COc1ccc2c3c1O[C@H]1C(=O)CC[C@H]4[C@@H](C2)N(C)CC[C@]314", "Potency": "inactive"}
{"compound": "CC(C)(C)c1cc(C(C)(C)C)c2c(c1)C(O)(C(F)(F)F)C(=O)O2", "note": "(stereo not drawn)", "Potency": "inactive"}
{"compound": "CCC(=O)O[C@@](Cc1ccccc1)(c1ccccc1)[C@@H](C)CN(C)C", "Potency": "inactive"}
{"compound": "CN1CCCC1CCOC(c1cc2nccc(C(=O)O)c2[nH]1)c1ccccc1Cl", "note": "(stereo not drawn)", "Potency": "inactive"}
{"compound": "Cc1cn(C[C@H](N)C(=O)O)c(=O)n(Cc2cc(-c3ccccc3)sc2C(=O)O)c1=O", "Potency": "inactive"}
{"compound": "C/C=C(\\C)C(=O)OC1C(C)OC(OC2C(C)OC(OC3CCC4(C)C(=CCC5C4CCC4(C)C(C(C)OC6OC(COC7OC(CO)C(O)C(O)C7O)C(O)C(O)C6O)CCC54O)C3)CC2OC)C(O)C1OC", "note": "(stereo not drawn)", "activity change, negative = cytotoxicity": "7.92% [at 9.29 µM] (inactive)"}
{"compound": "[O]=[Cr](=[O])([OH])[O][Cr](=[O])(=[O])[OH]", "Potency": "23.1 µM (active) and inactive"}
{"compound": "S=C(S)N1CCNCC1", "Potency": "inactive"}
{"compound": "CCCN1CCO[C@H]2c3cc(O)ccc3OC[C@@H]21", "Potency": "inactive"}
{"compound": "C[C@@]12C[C@@H](c3ccoc3)OC(=O)C1CC[C@]1(C)[C@H]2[C@H]2C=C[C@]1(O)C(=O)O2", "note": "(stereo partly drawn)", "Potency": "inactive"}
{"compound": "CN(C)CCc1c[nH]c2ccc(CN3CCN(C)S3(=O)=O)cc12", "Potency": "inactive"}
{"compound": "C/C=C(\\C)C(=O)O[C@H]1[C@H](OC(C)=O)[C@]2(CO)[C@H](O)[C@H](O)[C@]3(C)C(=CCC4[C@@]5(C)CC[C@H](O[C@@H]6O[C@H](C(=O)O)[C@@H](O)[C@H](O[C@@H]7OC[C@H](O)[C@H](O[C@@H]8OC[C@H](O)[C@H](O)[C@H]8O)[C@H]7O)[C@H]6O[C@@H]6O[C@H](CO)[C@@H](O)[C@H](O)[C@H]6O)C(C)(C)C5CC[C@]43C)[C@@H]2CC1(C)C", "note": "(stereo partly drawn)", "outcome": "inactive [at 9.29 µM]"}
{"compound": "C[C@@H]1C(=O)O[C@H]2[C@H](O)[C@@]34[C@@H]5OC(=O)[C@@]3(O[C@@H]3OC(=O)[C@@H](O)[C@@]34[C@H](C(C)(C)C)[C@H]5O)[C@@]12O", "Potency": "inactive"}
{"compound": "Cc1ccccc1-n1c(C)nc2ccccc2c1=O", "Potency": "inactive"}
{"compound": "C[C@H]1CCC[C@H](O)CCCCCc2cc(O)cc(O)c2C(=O)O1", "Potency": "14.6 µM (active)"}
{"compound": "CCC(C)(OC(C)=O)C(=O)O[C@H]1[C@H](OC(C)=O)C[C@@H]2[C@@](C)([C@@H]3C[C@H]4C=CO[C@H]4O3)[C@H](C)C[C@H](OC(C)=O)[C@@]2(COC(C)=O)[C@@]12CO2", "note": "(stereo partly drawn)", "Potency": "inactive"}
{"compound": "C=C[C@H]1[C@H](O[C@@H]2O[C@H](CO)[C@@H](O)[C@H](O)[C@H]2O)OC=C2C(=O)OCC[C@H]21", "Potency": "inactive"}
{"compound": "C[N+]1([O-])[C@@H]2CC[C@H]1CC(OC(=O)C(CO)c1ccccc1)C2", "note": "(stereo partly drawn)", "Potency": "inactive"}
{"compound": "O=C(N1CCOCC1)N1CCN(c2ccc(Cl)cc2)CC1", "Potency": "inactive"}
{"compound": "CN(C)CCCCCCN(C)C", "note": "(tested in a mixture with another compound)", "Potency": "inactive"}
{"compound": "CC(=O)OC1CN2CCC1CC2", "note": "(stereo not drawn)", "Potency": "inactive"}
{"compound": "O=C(C[C@@H]1NCCC[C@H]1O)Cn1cnc2cc(Br)c(Cl)cc2c1=O", "Potency": "inactive"}
{"compound": "OC(c1ccccc1)(c1ccccc1)C1CN2CCC1CC2", "note": "(stereo not drawn)", "Potency": "inactive"}
{"compound": "C=C(C)[C@H]1O[C@H]2CC[C@@]3(C)[C@@](O)(CC[C@H]4[C@@H]5OC(C)(C)[C@H]6C[C@@H]7C(=C)Cc8c(Cl)cc9[nH]c(c5c9c8[C@@]76O)[C@@]43C)[C@]23O[C@@H]3[C@H]1O", "Potency": "inactive"}
{"compound": "CC(=O)OC12C(O)C(C)C3(O)C4C=C(C)C(=O)C4CC(CO)=CC3C1C2(C)C", "note": "(stereo not drawn)", "Potency": "inactive"}
{"compound": "C[C@@H]([C@H](O)c1ccccc1)N(C)C", "Potency": "inactive"}
{"compound": "CC(=O)O[C@H]1C[C@H](O[C@H]2[C@@H](O)C[C@H](O[C@H]3[C@@H](O)C[C@H](O[C@H]4CC[C@@]5(C)[C@H](CC[C@@H]6[C@@H]5C[C@@H](O)[C@]5(C)[C@@H](C7=CC(=O)OC7)CC[C@]65O)C4)O[C@@H]3C)O[C@@H]2C)O[C@H](C)[C@H]1O[C@@H]1O[C@H](CO)[C@@H](O)[C@H](O)[C@H]1O", "Potency": "0.206 µM (active)"}
{"compound": "O=C(OCCN1CCCCC1)C(O)(c1ccccc1)c1ccccc1", "Potency": "inactive"}
{"compound": "COc1cc(C)[nH]c(=O)c1CNC(=O)c1c(C)n([C@H](C)C2CCOCC2)c2ccccc12", "Potency": "inactive"}
{"compound": "O=C(NC(=O)c1c(F)cccc1F)Nc1ccc(Cl)c(Oc2ncc(C(F)(F)F)cc2Cl)c1", "Potency": "inactive"}
{"compound": "CN(C)[C@H](Cc1ccccc1)c1ccccc1", "Potency": "inactive"}
{"compound": "C#CC(C)(O)CC", "note": "(stereo not drawn)", "Potency": "inactive"}
{"compound": "CCCC(C)C1(CC)C(=O)NC(=O)NC1=O", "note": "(stereo not drawn)", "Potency": "inactive"}
{"compound": "COC(=O)C1(C)CCC(O)C2(C)c3cc(O)c(C(C)C)cc3C(O)C(OC(C)=O)C12", "note": "(stereo not drawn)", "Potency": "inactive"}
{"compound": "CCN1C[C@]2(COC)[C@H](O)C[C@H](OC)[C@]34[C@@H]5C[C@]6(O)[C@H](OC(=O)c7ccccc7)[C@@H]5[C@@](O)([C@H]([C@H](OC)[C@H]23)[C@@H]14)[C@@H](O)[C@@H]6OC", "Potency": "inactive"}
{"compound": "CCCCCCCCCC(=O)O[C@H]1CC[C@H]2[C@@H]3CCC4=CC(=O)CC[C@]4(C)[C@H]3CC[C@]12C", "Potency": "16.4 µM (active)"}
